Values joined by “and” are separate entries in the source; they are usually repeats but may differ in a detail not shown here. Equal values may be shown once. Results filed as inconclusive are left out. Active and inactive are the calls of the source. Unless noted, the call rests on the fitted dose curve; in most records, active means well fitted curve in either direction with a large enough effect (not every such curve was filed as active); inconclusive means small, poorly fitted or top-dose-only effect, or another doubt; inactive means flat fitted curve, though single readings scatter.
Experiments:
[1] = AP1 Signaling Pathway (AID 357);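 further: ME-180 reporter cells stimulated with EGF at its EC50 level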
In short: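 Titration-series screen for positive or negative modulators of EC50 EGF-induced signaling in ME-180 cells carrying an AP-1-driven beta-lactamase reporter. After 5 hours at 37 degrees Celsius, CCF4 460nm/530nm emission ratio gave %Activity; AC50 values derived.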

[2] = target: Cytochrome P450 1A2 (Homo sapiens) (UniProt P05177); assay: p450-cyp1a2 (AID 410; calls by dose curve)
Chain of Cytochrome P450 1A2 (Homo sapiens) (P05177 whole entry, looked up): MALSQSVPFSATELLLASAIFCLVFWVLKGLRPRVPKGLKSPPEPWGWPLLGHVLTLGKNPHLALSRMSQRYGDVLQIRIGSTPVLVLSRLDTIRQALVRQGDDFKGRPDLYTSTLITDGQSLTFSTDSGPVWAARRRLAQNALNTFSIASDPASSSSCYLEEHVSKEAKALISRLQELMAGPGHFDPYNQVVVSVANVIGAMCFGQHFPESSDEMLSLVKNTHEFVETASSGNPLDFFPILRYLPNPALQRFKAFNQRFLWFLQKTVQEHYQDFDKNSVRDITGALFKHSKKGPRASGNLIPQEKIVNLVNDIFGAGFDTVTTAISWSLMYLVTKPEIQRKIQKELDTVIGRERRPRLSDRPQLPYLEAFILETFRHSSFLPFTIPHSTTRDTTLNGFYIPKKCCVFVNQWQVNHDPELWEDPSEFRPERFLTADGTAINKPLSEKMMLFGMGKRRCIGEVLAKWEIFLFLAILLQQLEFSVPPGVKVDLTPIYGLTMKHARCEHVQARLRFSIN
In short: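 20nM CYP1A2, 100uM Luciferin-ME (=Km), 100mM KPO4; cpd 10 min RT; +NADPH regen, 60 min RT; stop/detect 20 min; luminescence. Normalized to furafylline 57 uM = full inhibition.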

[3] = NFAT Signaling Pathway (AID 444);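 further: carbachol stimulus at about its EC50 of 1 µM final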
In short: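 Jurkat cells carrying an NFAT-driven β-lactamase reporter and co-transfected muscarinic M1 receptor were treated with compound plus carbachol (1 uM final, an EC50 level) for 5 h at 37 °C. CCF4 loading followed for 1 h at RT; 460/530 nm ratio gave %activity.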

[4] = Stat Signaling Pathway (AID 446);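 further: ME-180 cervical cancer cells given 40 pM IL-6 alongside compound; SIE-controlled beta-lactamase reporter measured as 460/530 nm FRET emission ratio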
In short: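 FRET read-out (405 nm excitation, 460/530 nm emission) of a beta-lactamase reporter under a STAT-inducible element in ME-180 cervical carcinoma cells. Cells with compound receive 40 pM IL-6 for 5 h. Values are normalised to AC90 stimulation and AC90 JAK-inhibitor controls.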

[5] = target: Glucocorticoid receptor (Homo sapiens) (UniProt P04150); assay: GR-GFP Redistribution (AID 450;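 active means compounds whose dose series gives a full or clear partial fitted curve of increased nuclear translocation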; further: potency means the concentration at half of the fitted maximal effect); conditions: U2OS GR-GFP nuclear translocation, laser cytometry, 2 h
Chain of Glucocorticoid receptor (Homo sapiens) (P04150 whole entry, looked up, the tested form may be a part): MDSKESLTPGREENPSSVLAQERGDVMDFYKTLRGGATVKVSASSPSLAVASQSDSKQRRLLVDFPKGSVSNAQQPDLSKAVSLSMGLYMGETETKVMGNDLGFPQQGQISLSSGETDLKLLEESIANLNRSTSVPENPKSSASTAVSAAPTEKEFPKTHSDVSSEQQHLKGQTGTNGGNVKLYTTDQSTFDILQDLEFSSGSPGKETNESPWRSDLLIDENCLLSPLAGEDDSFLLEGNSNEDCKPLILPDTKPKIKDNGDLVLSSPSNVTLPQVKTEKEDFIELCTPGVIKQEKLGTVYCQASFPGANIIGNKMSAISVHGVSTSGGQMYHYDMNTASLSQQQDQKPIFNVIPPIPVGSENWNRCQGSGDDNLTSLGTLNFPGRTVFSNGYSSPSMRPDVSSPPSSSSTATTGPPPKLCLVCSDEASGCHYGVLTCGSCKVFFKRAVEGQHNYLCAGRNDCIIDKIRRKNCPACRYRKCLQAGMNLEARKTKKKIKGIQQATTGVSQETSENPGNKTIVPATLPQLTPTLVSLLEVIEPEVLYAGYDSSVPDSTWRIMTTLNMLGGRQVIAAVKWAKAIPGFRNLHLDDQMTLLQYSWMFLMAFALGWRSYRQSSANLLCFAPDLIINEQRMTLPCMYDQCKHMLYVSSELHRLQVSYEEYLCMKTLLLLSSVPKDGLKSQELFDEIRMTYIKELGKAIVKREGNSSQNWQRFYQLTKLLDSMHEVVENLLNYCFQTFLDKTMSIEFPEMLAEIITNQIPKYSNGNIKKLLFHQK

[6] = target: Glucocorticoid receptor (Homo sapiens) (UniProt P04150); assay: GR-EFC Redistribution (AID 451; calls by dose curve; further: potency means the concentration at half of the fitted maximal effect); conditions: CHO-K1 GR-EFC translocation, beta-gal luminescence, 2 h
In short: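 CHO-K1 cells stably expressing nuclear-localized β-gal enzyme acceptor and GR fused C-terminally to the enzyme donor fragment; ligand-driven nuclear translocation restores β-gal by complementation. Compounds titrated up to 46 uM final, 2 h at 37 °C; luminescence read.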

[7] = target: Mitogen-activated protein kinase 10 (Mus musculus) (UniProt Q61831); assay: JNK3 AlphaScreen Assay (AID 530);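 further: kinase came from lysate of stimulated human HepG2 cells; signal reports phosphorylation of biotinylated GST-cJun 1-79 at Ser73 with 10 µM ATP; series mostly up to about 57 µM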
In short: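 Biotinylated GST-cJun(1-79) served as substrate for JNK3 in HepG2 lysates stimulated with IL-1beta and TNF-alpha. ATP was 10 uM final, pH 7.6. Ser73 phosphorylation was quantified by AlphaScreen (680 nm excitation).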

[8] = Cell Viability - BJ (AID 421; calls by dose curve;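 further: potency means the concentration at half of the fitted maximal effect; cells exposed to compound for 40 hours at 37 °C before readout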); conditions: BJ fibroblast viability, qHTS
In short: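 Cytotoxicity as drop in intracellular ATP (CellTiter-Glo, 20 min RT) after 40 hr compound exposure of BJ fibroblasts at 37 °C. Titrations scaled between DMSO and 100 uM tamoxifen, Hill-fitted for AC50.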

[9] = Cell Viability - Jurkat (AID 426;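 active means dose-dependent loss of cell ATP signal giving a full or clear fitted curve, ranked by lower potency value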;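 further: potency means the concentration at half of the fitted maximal effect; cells exposed to compound for 40 hours at 37 °C before ATP read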); conditions: qHTS
In short: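 Luminescent ATP read-out (CellTiter-Glo, 20 min at room temperature) after 40 hr compound exposure at 37 °C of Jurkat E6-1 cells, 5000/well. Decreased ATP taken as cytotoxicity; AC50 from standard Hill equation.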

[10] = Cell Viability - Hek293 (AID 427;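 active means compounds whose dose-response curve shows a full or clear partial loss of cell viability, called from curve shape rather than a numeric limit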;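 further: potency means the concentration at half of the fitted maximal effect; cells exposed to compound for 40 hours at 37 °C before reading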); conditions: qHTS
In short: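 Luminescent ATP content (CellTiter-Glo, 20 min at room temperature) was measured after a 40 hr, 37 °C compound exposure of HEK293 cells. AC50 values came from Hill-equation fits of qHTS concentration-response data normalized to DMSO and 100 uM tamoxifen.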

[11] = Cell Viability - HepG2 (AID 433; calls by dose curve;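 further: potency means the concentration at half of the fitted maximal effect; potency for ATP loss meaning cytotoxicity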); conditions: qHTS
In short: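 ATP luminescence (CellTiter-Glo) after 40 h compound exposure, 37 °C, HepG2, 1500 cells/well, complete medium. Normalized: DMSO = basal, 100 uM tamoxifen = 100% inhibition. AC50 via standard Hill equation.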

[12] = Cell Viability - MRC5 (AID 434; calls by dose curve;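 further: potency means the concentration at half of the fitted maximal effect; cells exposed to compound for 40 hours at 37 °C; potency reflects cytotoxicity seen as loss of intracellular ATP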); conditions: MRC5 lung fibroblast viability, qHTS
In short: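 Decrease in intracellular ATP, quantified by luciferase light output, reflects compound toxicity toward MRC5 cells exposed for 40 hr in complete culture medium. Concentration-response curves, scaled between DMSO and 100 uM tamoxifen, gave AC50 values.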

[13] = Cell Viability - SK-N-SH (AID 435; calls by dose curve; further: potency means the concentration at half of the fitted maximal effect); conditions: SK-N-SH neuroblastoma cell viability qHTS
In short: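 CellTiter-Glo ATP luminescence, 20 min RT read; cells pre-plated 5 hr, compound 40 hr at 37 °C, 1500 cells/well, complete medium. Normalized DMSO = 0, 100 uM tamoxifen = 100% inhibition; Hill-fit AC50.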

[14] = Cell Viability - N2a (AID 540; active means well fitted curve in the direction sought with a large enough effect; an effect the other way counts as inactive or inconclusive; further: nearly all actives have a fitted effect of over 45% in size)
In short: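 N2a mouse neuroblastoma, 1500 cells/well, 5 hr settle; compound 40 hr, 37 °C; CellTiter-Glo 20 min RT; luminescence; Hill-fit AC50.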

[15] = Cell Viability - NIH 3T3 (AID 541; active means well fitted curve in the direction sought with a large enough effect; an effect the other way counts as inactive or inconclusive; further: nearly all actives have a fitted effect of over 25% in size)
In short: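 qHTS format; 40 hr compound exposure, 37 °C; CellTiter-Glo luminescence (cellular ATP) read-out after 20 min at RT. Decrease in ATP = cytotoxicity; AC50 from standard Hill fit.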

[16] = Cell Viability - HUV-EC-C (AID 542; active means well fitted curve in the direction sought with a large enough effect; an effect the other way counts as inactive or inconclusive; further: nearly all actives have a fitted effect of over 35% in size)
In short: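 Luminescent ATP read-out (CellTiter-Glo, 20 min room temperature) after 40 hr compound treatment of HUV-EC-C cells at 37 °C. Concentration-response data fitted with the standard Hill equation to give AC50; tamoxifen and doxorubicin served as positive controls.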

[17] = Cell Viability - H-4-II-E (AID 543; active means well fitted curve in the direction sought with a large enough effect; an effect the other way counts as inactive or inconclusive; further: nearly all actives have a fitted effect of over 35% in size)
In short: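 qHTS, rat hepatoma H-4-II-E, 1500 cells/well; 40 hr compound exposure, 37 °C; CellTiter-Glo ATP luminescence after 20 min RT; AC50 by standard Hill fit.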

[18] = Cell Viability - SH-SY5Y (AID 544; active means well fitted curve in the direction sought with a large enough effect; an effect the other way counts as inactive or inconclusive; further: nearly all actives have a fitted effect of over 55% in size)
In short: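 SH-SY5Y, 1500 cells/well, 5 hr pre-incubation 37 °C; cpd 40 hr 37 °C; CellTiter-Glo 20 min RT; luminescence (ATP) read. qHTS concentration-response, Hill fit → AC50. Tamoxifen, doxorubicin as positive controls.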

[19] = Cell Viability - Renal Proximal Tubule (AID 545; active means well fitted curve in the direction sought with a large enough effect; an effect the other way counts as inactive or inconclusive; further: nearly all actives have a fitted effect of over 40% in size)
In short: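 Rat kidney proximal tubule cells, freshly isolated; 1000 cells/well, 5 hr settle, compound 40 hr 37 °C. CellTiter-Glo 20 min RT, luminescence read. AC50 by standard Hill fit.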

[20] = Cell Viability - Mesenchymal (AID 546; active means well fitted curve in the direction sought with a large enough effect; an effect the other way counts as inactive or inconclusive;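 further: cells exposed to compound for 40 hours before reading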)
In short: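 In this qHTS cytotoxicity format, glomerulus-derived human mesenchymal kidney cells received compound for 40 hr, then luciferase-based ATP quantitation. Concentration-response data were fitted with the Hill equation.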

Measured: Potency

CC(C)C[C@H](NC(=O)[C@@H]1O[C@H]1C(=O)O)C(=O)NCCCCN=C(N)N
inactive: [1] | [2] | [3] | [4] | [5] > 46 µM and > 20.6 µM | [6] > 46 µM | [7]

C=C1C[C@]23C[C@@]1(O)CC[C@H]2[C@@]12C=C[C@H](O)[C@@](C)(C(=O)O1)[C@H]2[C@@H]3C(=O)O
inactive: [8] > 92 µM | [9] > 92 µM | [10] > 92 µM | [11] > 92 µM | [12] > 92 µM | [13] > 92 µM | [7] | [14] | [15] | [16] | [17] | [18] | [19] | [20]

COc1ccc(CCC(=O)c2c(O)cc(O[C@@H]3O[C@H](CO)[C@@H](O)[C@H](O)[C@H]3O[C@@H]3O[C@@H](C)[C@H](O)[C@@H](O)[C@H]3O)cc2O)cc1O
inactive: [8] > 92 µM | [9] > 92 µM | [10] > 92 µM | [11] > 92 µM | [12] > 92 µM | [13] > 92 µM | [7] | [14] | [15] | [16] | [17] | [18] | [19] | [20]

CCc1cccc2c3c([nH]c12)[C@@](CC)(CC(=O)O)OCC3
inactive: [1] | [2] | [3] | [4] | [7]

CCN1CCN(C(=O)N[C@@H](C(=O)N[C@@H]2C(=O)N3[C@@H]2SC(C)(C)[C@@H]3C(=O)O)c2ccccc2)C(=O)C1=O
inactive: [3] | [4]

C[C@]1(C2CCCC2)Cc2cc(OCC(=O)O)c(Cl)c(Cl)c2C1=O
inactive: [1] | [2] | [3] | [4] | [5] > 46 µM | [6] > 46 µM | [7]

— PubChem BioAssay (NCATS)
